From the supplement of paper PMC11732987, “Enantioselective OTUD7B fragment discovery through chemoproteomics screening and high-throughput optimisation” (Communications Chemistry, 2025)

Assays:
Assay in all cases: log2 ratio of Biotin-Ahx-Ub-VS probe labelling (fragment/DMSO); higher = less target engagement (more negative = stronger competition), active = hit call of the paper (q ≤ 0.05, log2 ratio ≤ -1)
Conditions in all cases: compound concentration: 200 uM; treatment time: 3 h
USP19 = target: T1, USP19 (UniProt O94966)
T1 sequence (whole entry): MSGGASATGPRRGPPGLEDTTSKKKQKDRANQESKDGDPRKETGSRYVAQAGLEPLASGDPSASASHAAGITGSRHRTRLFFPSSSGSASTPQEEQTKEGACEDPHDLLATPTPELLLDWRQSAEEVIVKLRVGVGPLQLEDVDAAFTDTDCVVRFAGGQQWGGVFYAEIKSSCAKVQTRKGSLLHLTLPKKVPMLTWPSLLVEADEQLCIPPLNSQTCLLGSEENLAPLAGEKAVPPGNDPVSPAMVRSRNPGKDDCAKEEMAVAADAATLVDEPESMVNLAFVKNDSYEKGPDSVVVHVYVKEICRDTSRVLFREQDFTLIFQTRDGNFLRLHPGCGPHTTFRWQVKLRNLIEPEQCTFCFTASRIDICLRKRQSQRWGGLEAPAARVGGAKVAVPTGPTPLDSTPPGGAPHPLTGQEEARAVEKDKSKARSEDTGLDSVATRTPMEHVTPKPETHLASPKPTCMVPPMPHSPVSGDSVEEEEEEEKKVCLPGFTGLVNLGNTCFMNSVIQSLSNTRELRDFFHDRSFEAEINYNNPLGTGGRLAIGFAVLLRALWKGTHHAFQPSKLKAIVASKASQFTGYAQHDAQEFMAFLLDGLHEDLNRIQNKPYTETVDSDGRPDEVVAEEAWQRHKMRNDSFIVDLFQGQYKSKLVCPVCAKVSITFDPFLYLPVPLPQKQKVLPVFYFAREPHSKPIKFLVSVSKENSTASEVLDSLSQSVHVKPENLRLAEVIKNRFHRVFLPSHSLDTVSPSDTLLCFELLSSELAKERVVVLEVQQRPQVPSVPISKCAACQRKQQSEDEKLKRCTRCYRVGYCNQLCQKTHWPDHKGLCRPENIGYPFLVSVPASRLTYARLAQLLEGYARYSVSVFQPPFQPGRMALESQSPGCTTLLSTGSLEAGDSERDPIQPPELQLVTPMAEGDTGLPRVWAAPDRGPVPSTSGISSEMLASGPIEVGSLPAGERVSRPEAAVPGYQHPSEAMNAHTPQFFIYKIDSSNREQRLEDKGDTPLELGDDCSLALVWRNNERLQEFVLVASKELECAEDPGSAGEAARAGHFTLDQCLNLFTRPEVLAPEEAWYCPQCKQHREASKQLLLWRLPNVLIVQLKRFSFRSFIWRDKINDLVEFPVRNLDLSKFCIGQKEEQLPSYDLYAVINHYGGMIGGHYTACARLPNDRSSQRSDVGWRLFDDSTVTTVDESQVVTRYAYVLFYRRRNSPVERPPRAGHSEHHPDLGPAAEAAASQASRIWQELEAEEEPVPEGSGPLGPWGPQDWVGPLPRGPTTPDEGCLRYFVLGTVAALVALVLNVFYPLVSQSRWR
Summary of the method: (§1)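 Labelling with Biotin-Ahx-Ub-VS (0.5 µM final, 1 h) followed a 3 h triplicate treatment of HEK293T lysate (495 µg per sample, Tris/CHAPS/IGEPAL buffer with protease inhibitors) with fragment at 200 µM or vehicle. Labelled DUBs were NeutrAvidin-enriched, digested with LysC and trypsin, and run by diaPASEF LC-MS/MS. The values, average log2 fragment/vehicle ratios by unpaired t-test, come from global-median-normalised Spectronaut label-free quantities. Proteins with ≥2 unique peptides were used.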

USP22 = target: T2, USP22 (UniProt Q9UPT9)
T2 sequence (whole entry): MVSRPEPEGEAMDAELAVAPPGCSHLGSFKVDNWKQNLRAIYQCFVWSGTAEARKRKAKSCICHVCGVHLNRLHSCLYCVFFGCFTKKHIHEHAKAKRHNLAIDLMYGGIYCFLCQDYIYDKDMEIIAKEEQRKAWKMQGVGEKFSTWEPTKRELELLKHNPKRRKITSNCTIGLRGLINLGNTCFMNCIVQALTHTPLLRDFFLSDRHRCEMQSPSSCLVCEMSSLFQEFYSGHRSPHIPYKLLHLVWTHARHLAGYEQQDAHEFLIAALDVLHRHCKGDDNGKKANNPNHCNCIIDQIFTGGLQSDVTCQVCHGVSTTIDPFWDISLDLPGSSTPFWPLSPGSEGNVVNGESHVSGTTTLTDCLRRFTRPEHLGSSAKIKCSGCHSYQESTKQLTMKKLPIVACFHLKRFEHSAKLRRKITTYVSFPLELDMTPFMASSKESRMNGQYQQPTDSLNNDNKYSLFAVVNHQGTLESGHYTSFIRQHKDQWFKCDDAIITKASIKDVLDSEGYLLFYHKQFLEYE
Summary of the method: as §1

USP24 = USP24 (UniProt Q9UPU5)
Summary of the method: as §1

USP25 = target: T3, USP25 (UniProt Q9UHP3)
T3 sequence (whole entry): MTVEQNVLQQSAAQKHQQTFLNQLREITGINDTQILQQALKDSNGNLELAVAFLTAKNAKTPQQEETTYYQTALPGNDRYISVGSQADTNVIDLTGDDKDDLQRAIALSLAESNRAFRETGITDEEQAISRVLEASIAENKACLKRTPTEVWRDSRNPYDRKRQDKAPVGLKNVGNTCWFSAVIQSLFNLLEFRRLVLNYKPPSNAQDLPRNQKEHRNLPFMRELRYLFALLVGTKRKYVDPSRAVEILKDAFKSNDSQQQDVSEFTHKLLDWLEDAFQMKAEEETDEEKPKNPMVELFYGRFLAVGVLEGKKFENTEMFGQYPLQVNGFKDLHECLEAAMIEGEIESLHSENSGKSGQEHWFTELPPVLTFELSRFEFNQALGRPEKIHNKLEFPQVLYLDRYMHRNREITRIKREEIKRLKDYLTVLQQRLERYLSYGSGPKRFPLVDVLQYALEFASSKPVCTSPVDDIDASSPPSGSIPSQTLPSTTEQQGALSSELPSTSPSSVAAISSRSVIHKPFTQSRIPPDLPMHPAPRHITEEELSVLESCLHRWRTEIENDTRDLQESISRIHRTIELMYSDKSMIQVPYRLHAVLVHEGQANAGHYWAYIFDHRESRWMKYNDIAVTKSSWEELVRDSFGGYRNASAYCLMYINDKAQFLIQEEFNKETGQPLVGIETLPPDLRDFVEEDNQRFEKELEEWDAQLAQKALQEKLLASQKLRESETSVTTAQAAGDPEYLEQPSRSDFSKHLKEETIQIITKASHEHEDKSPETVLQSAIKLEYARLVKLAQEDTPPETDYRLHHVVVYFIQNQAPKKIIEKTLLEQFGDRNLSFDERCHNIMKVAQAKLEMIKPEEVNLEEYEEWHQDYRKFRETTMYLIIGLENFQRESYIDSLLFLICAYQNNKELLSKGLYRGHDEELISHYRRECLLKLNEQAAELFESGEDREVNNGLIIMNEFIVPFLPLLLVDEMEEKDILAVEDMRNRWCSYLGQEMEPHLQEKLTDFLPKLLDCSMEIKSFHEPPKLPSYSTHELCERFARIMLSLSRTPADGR
Summary of the method: as §1

USP28 = target: T4, USP28 (UniProt Q96RU2)
T4 sequence (whole entry): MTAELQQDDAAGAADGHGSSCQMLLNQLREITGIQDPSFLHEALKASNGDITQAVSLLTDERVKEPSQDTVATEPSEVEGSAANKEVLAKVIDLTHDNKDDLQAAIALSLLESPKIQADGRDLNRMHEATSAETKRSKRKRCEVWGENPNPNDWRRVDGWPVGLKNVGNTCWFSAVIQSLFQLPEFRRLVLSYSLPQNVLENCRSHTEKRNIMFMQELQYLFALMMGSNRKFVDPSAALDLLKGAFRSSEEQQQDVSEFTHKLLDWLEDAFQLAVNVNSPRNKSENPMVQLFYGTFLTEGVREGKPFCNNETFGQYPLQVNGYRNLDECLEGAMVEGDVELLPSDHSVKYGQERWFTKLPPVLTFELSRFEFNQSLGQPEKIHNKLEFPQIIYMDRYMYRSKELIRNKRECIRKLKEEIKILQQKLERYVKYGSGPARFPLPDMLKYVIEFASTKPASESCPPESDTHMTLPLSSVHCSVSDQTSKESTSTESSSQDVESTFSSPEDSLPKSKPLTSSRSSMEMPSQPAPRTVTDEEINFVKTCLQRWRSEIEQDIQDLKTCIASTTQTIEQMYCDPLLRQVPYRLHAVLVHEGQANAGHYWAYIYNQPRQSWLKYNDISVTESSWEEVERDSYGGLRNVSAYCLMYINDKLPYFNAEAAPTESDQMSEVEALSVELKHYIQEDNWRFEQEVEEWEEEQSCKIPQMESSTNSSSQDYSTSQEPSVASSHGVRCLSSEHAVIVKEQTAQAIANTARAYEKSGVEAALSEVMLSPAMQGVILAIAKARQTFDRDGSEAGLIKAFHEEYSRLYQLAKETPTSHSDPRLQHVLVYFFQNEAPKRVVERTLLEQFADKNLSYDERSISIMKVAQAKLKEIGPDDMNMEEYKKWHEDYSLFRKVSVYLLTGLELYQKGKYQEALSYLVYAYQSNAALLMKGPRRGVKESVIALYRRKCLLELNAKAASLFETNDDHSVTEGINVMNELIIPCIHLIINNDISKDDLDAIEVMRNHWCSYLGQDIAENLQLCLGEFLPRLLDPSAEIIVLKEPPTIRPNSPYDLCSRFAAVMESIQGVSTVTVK
Summary of the method: as §1

Measured: log2 ratio of Biotin-Ahx-Ub-VS probe labelling

USP24, sequence (Q9UPU5 whole entry): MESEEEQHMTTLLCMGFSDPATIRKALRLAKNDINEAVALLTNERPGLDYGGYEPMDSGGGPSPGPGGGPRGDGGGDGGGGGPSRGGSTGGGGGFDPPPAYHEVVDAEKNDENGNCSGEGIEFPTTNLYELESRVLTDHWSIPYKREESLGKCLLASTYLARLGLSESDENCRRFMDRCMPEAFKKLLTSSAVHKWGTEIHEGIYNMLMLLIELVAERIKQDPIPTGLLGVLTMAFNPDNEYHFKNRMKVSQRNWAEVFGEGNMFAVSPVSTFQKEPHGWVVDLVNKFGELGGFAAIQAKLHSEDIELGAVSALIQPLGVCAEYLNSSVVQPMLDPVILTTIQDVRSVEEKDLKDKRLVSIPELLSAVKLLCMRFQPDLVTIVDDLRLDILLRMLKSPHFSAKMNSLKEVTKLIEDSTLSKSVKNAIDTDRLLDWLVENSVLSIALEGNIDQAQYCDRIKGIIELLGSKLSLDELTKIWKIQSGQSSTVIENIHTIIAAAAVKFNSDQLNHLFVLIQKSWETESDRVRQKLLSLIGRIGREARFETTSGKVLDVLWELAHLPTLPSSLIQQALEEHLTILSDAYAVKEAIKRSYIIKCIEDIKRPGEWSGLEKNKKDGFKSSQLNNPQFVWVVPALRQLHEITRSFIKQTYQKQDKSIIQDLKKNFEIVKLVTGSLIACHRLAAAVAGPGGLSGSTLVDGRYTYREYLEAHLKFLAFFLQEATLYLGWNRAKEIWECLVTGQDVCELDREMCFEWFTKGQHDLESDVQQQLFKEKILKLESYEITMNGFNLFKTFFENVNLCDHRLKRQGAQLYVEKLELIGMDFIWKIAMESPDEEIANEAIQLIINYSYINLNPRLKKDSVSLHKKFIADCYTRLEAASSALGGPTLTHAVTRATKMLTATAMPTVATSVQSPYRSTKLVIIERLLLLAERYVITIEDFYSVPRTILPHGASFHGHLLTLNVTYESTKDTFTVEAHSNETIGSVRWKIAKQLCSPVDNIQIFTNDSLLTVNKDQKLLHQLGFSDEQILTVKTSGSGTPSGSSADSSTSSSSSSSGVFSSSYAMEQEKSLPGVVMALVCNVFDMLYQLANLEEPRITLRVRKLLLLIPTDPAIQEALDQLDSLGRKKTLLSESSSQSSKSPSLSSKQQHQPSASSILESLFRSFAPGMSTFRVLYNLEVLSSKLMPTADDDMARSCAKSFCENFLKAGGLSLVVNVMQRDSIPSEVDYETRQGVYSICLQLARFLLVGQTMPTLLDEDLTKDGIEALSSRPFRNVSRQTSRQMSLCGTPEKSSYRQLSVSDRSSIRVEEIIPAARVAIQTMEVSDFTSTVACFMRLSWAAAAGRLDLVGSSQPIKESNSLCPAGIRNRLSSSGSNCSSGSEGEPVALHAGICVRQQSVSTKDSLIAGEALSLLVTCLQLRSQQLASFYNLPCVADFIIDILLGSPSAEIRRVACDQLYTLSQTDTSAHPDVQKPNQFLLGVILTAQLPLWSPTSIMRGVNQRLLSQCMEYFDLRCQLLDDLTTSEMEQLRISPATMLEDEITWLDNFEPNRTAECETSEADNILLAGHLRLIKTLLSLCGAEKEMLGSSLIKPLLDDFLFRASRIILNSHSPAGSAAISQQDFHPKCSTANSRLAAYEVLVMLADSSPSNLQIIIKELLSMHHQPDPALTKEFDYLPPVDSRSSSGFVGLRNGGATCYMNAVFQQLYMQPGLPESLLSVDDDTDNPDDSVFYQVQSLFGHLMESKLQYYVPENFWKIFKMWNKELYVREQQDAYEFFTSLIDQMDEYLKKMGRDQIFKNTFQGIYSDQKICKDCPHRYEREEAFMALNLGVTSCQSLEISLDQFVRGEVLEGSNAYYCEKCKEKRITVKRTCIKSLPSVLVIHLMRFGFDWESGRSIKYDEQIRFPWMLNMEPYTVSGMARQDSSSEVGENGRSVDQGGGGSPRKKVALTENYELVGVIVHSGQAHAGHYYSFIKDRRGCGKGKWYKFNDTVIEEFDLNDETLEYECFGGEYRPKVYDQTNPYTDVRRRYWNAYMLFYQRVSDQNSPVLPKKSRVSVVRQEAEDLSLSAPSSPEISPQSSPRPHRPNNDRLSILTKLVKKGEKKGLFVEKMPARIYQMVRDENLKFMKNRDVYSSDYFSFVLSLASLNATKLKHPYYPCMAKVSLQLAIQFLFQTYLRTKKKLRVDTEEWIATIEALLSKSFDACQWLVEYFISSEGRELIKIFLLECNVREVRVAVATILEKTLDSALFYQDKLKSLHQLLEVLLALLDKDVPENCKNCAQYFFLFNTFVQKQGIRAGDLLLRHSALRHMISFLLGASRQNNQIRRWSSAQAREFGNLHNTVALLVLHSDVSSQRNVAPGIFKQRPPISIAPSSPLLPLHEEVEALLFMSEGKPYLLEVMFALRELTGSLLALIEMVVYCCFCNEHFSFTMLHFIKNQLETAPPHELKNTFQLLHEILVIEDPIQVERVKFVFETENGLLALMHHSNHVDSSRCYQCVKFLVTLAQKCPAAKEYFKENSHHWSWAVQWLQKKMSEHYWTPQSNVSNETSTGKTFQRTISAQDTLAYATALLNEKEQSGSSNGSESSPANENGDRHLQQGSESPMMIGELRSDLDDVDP

Cc1ccccc1OCC(=O)N1CCN(C(=O)CCl)CC1
inactive: USP19 -0.401 | USP22 0.0214 | USP24 -0.309 | USP25 -0.0662 | USP28 -0.249
